In the library only some 2.8% were active in any assay of this set; here they are far more common.
HEK293 viab = cell viability loss counter-screen | HEK-293-SNCA-luc viability, GF-AFC fluorescence, 24 h | Potency, µM (series often up to 57.1 µM), for the others: top-dose activity change, negative = cytotoxicity, usual class: cytotoxic | 150,000 compounds, 0.12% hits | AID 1671193;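 also: potency is read from the fitted curve at half-maximal effect; 0% = DMSO-treated cells and -100% = medium-only wells without cells; nearly all actives have a fitted effect of over 30% in size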
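HEK-293-SNCA-luc cells (1500/well) plated 24 h, then exposed 24 h to a dilution series; GF-AFC added 30 min at 37C, fluorescence 405/540 nm; normalised to medium-only and DMSO wells, Hill fit.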
KDM5B inhibitor = inhibitors of human KDM5B histone demethylase; KDM5B demethylase, FDH-coupled NADH fluorescence (FDH is formaldehyde dehydrogenase); Potency, µM (top dose mostly 57.7 µM), usual class: inhibitors; 220,000 compounds, 2.6% hits; AID 1347165; also: potency is read from the fitted curve at half-maximal effect; 0% is about no effect; nearly all actives have a fitted effect of over 70% in size
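Compound dilutions met 200 nM (final) KDM5BΔAP for 10 min at room temperature before substrate addition. The substrate mix held 12.5 µM H3K4me3 with cofactors 25 µM α-ketoglutarate and 50 µM Fe²⁺. NADH signal gain over 30 min defined activity.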
IP6K1 inhibitor = inhibitors of human IP6K1; 140,000 compounds, 0.81% hits; Q92551; IP6K1 kinase, ADP-Glo luminescence, 2 h; hits give low values; activity change, % (series mostly up to about 58 µM); in the data active = activity change below about -25%; also: % is scaled to controls: 0 for no effect and ±100 for the full control effect
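ADP-Glo luminescence measures ADP made by human IP6K1 during a 2 h RT reaction with ATP/IP6 (mix at 1.3 mM/130 uM); top library doses 57.5 and 19.1 uM final.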
SNCA expr inh = SNCA gene expression inhibition | HEK-293 SNCA-luciferase knock-in, luminescence, 24 h | Potency, µM (top dose mostly 57.2 µM), for inactives: at the highest dose activity change, negative = inhibition, most hits filed as inhibitors | 140,000 compounds, 0.17% hits | AID 1671194;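 also: potency is read from the fitted curve at half-maximal effect; plate controls were DMSO cells for no effect and cell-free wells for full effect; nearly all actives have a fitted effect of over 45% in size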
Starred values were filed as active, the others as inactive; i = inactive; ? = inconclusive; nt = no result given; [ ] = remark or other dose. Unless noted, calls follow the shape of the dose curve; as a rule, active = well fitted curve in the direction sought with a large enough effect; inconclusive = small, poorly fitted or top-dose-only effect, or another doubt; inactive = no such curve, though single readings can be large; an effect the other way counts as inactive or inconclusive.

SMILES | HEK293 viab | KDM5B inhibitor | IP6K1 inhibitor | SNCA expr inh
O=C(Nc1ccc(F)cc1)c1ccc2c(c1)OCCN(C1CCC1)C2 | -16%[87.6 µM] | 32µM* | -4 | 57%[87.6 µM]
Cc1noc(C)c1-c1cc2cc(CO)oc2c(N2CCN(c3ccccn3)CC2)n1 | -12%[87.6 µM] | ? | 16 | 56%[87.6 µM]
Cc1nc2scc(CC(=O)NCC(C)C)n2c(=O)c1-c1cc(C)n(-c2ccc(F)cc2)n1 | -4% | ? | 25 | 2%
COc1ncccc1-c1cc(C(=O)NCc2c(C)cc(C)[nH]c2=O)c2c(c1)N(C(C)C)CCO2 | -5% | 28µM* | -7 | 26%
COc1ccc(-c2ccnc3nc(CCc4ccccc4)nn23)c(F)c1 | 9% | 28µM* | -1 | -18%
CN(C)C1(CNC(=S)NCCc2ccccc2)CCCCC1 | nt | i | nt | nt
Cc1noc(C)c1-c1cnc(Nc2ccc(F)c(Cl)c2)c2c1CCO2 | -24%[87.6 µM] | 18µM* | 19 | 31%[87.6 µM]
CN1CCN(c2ccc3ncn(-c4cccnc4)c(=O)c3n2)CC1 | -9%[87.6 µM] | 35µM* | 23 | 33%[87.6 µM]
Cc1nc(C2CC(NC(=O)c3cnc(N)nc3C(F)(F)F)C2)cc(=O)[nH]1 (configuration not stated) | 0% | 28µM* | 9 | -3%
O=C(NCc1ccc(F)cc1)c1ccc2nccn2c1 | 9%[87.6 µM] | 28µM* | 1 | 6%[87.6 µM]
O=C(Nc1ccccc1)c1nc2c(o1)CCN(Cc1cccs1)CC2 | -2%[87.6 µM] | ? | -17 | 11µM*
CC(=O)Nc1ccc(NC(=O)c2cc(-c3ccncc3)cn2Cc2ccccc2C)cc1 | -18% | ? | -10 | 30%
CCc1ccc(C(=O)N2CCCN(c3nnc4ccccn34)CC2)cc1 | ? | 25µM* | 7 | ?
Cc1nn(Cc2ccccc2)c(C)c1[C@@H]1C=C[C@@H](NC(=O)c2ccco2)C1 | -10%[87.6 µM] | ? | -3 | 9%[87.6 µM]
COc1ccc(C(CC(=O)N(C)Cc2cnc3ccccn23)c2ccccc2)cc1 (configuration not stated) | -9% | 32µM* | -3 | -10%
Cc1ccc(CN2CC3ON=C(C(=O)O)C3C2)cc1 (configuration not stated) | 5%[87.6 µM] | ? | 4 | ?
CCN1CCN(Cc2cc(C)cc(CN(C)Cc3ccccn3)c2C)CC1 | 1% | i | -2 | 13%
COCCN1Cc2ccc(NCc3ccccc3)nc2C(C)(C(=O)Nc2ccccc2)C1 (configuration not stated) | ? | ? | 5 | ?
CNc1ccc(OC2CCN(C(=O)COC)CC2)nc1 | 13% | 28µM* | 2 | 45%
Cc1oc2cc(OCC(N)=O)ccc2c(=O)c1Oc1ccccc1Br | nt | i | nt | nt
COc1cccc(NC(=O)CCC2CCN(S(=O)(=O)c3ccccc3)CC2)c1 | 4% | 28µM* | 23 | 12%
COc1cccc(-c2cc3c(=O)n(CCNC(=O)c4cccc5[nH]ccc45)ccn3n2)c1 | -26% | 25µM* | -10 | 93%
COc1cc2c(=O)c(S(=O)(=O)c3ccc(F)cc3)cn(Cc3ccc(Cl)cc3)c2cc1OC | -9% | i | -14 | 25%
COc1cc(-c2ccnc3nc(C4CCC4)nn23)cc(OC)c1OC | 0% | 22µM* | -6 | 5%
O=C(NCc1nnc2c(-c3nc(C4CC4)no3)cccn12)c1cc(F)ccc1Cl | 5% | 28µM* | -7 | -29%
SMILES | HEK293 viab | KDM5B inhibitor | IP6K1 inhibitor | SNCA expr inh
O=C(O)CCC(=O)N[C@H]1CO[C@H]2[C@@H]1OC[C@@H]2Nc1nccc(-c2ccco2)n1 | 5%[87.6 µM] | 32µM* | 10 | -5%[87.6 µM]
c1ccc(-c2ccnc3nc(C4CC4)nn23)cc1 | 12% | 28µM* | 7 | 10%
Cc1ccc(-c2cc(C(=O)NCc3c(C)cc(C)[nH]c3=O)c3c(c2)N(C(C)C)CCO3)cc1 | -7% | 25µM* | 3 | ?
CN(CC(=O)Nc1cc(C(F)(F)F)ccc1Cl)C1CCc2ccccc21 (configuration not stated) | nt | i | nt | nt
COc1ccc2[nH]c(=O)c(CCC(=O)NCCCN3CCCCC3C)cc2c1 (configuration not stated) | 8% | 28µM* | 30 | 28%
O=C(c1ccc(Cl)s1)N1CCN(c2ncccn2)CC1 | nt | i | nt | nt
COCCNC(=O)c1cc(C2CC2)nc2c1c(C1CCNCC1)nn2C | 4% | ? | -10 | -6%
COc1ccc(-c2cc(N3CCCC(NC(=O)c4cccn4C)C3)n[nH]2)cc1 (configuration not stated) | -23% | ? | 0 | 109%
O=C(NC1CCCCC1)O[C@@H]1CO[C@H]2[C@@H]1OC[C@@H]2Nc1nccc(-c2cccs2)n1 | ? | 32µM* | -2 | -4%[87.6 µM]
CCOCCCNCc1cccc(OCc2ccccc2)c1 | nt | i | nt | nt
COCCCNc1nc2c(S(=O)(=O)c3ccc(C)cc3)nnn2c2ccccc12 | -1% | 79µM* | -5 | ?
CC1CCC(NC(=S)NC2CC2)CC1 (configuration not stated) | nt | i | nt | nt
COc1cccc(-c2cn3c(n2)N(C(=O)Cn2ccnc2)CCC3)c1 | 9% | i | 2 | 71%
N#Cc1ccc(CN2CCC3(CC2)CC(=O)c2ccccc2O3)cc1 | -17%[87.6 µM] | 32µM* | -4 | -24%[87.6 µM]
COC(=O)c1ccc(COC(=O)COc2ccccc2OC)o1 | nt | i | nt | nt
Cc1ccc(S(=O)(=O)N2CCCC(CCC(=O)N3CCCCC3)C2)cc1 (configuration not stated) | -15% | i | 0 | 0%
CN(Cc1ccccc1)C(=O)CCc1ccnc(N2CCOCC2)c1 | 4% | 25µM* | 1 | 33%
CC(C)CNc1ccc2c(n1)C(C)(C(=O)NC1CCC(O)CC1)CN(Cc1ccccc1)C2 (configuration not stated) | -18% | i | -1 | ?
Cc1cccc(OCC(=O)N[C@@H]2CN(c3ncccn3)C[C@H]2CN(C)C)c1 | -11% | 22µM* | 26 | 1%
CN(C)CCCOC(=O)/C=C/c1ccccc1 | nt | i | nt | nt
O=C(NCc1ccc(Cl)nc1)c1cnn2c1CN(C(=O)c1ccccc1)CC2 | -4% | i | 16 | 0%
[O-][n+]1ccn(O)c1 | nt | i | nt | nt
CN1CC(=O)N(c2ccccc2F)Cc2c1ncnc2N1CCN(c2ccccn2)CC1 | -18% | ? | 0 | -9%
O=C(c1ccccc1)N1CCC2(CC1)C(=O)NCN2C(=O)Cc1ccc(O)cc1 | 5% | i | 2 | -2%
O=C(CN1C(=O)NC(c2ccc(Cl)cc2)C2=C1COC2=O)Nc1cccc(Br)c1 (configuration not stated) | ? | i | 6 | ?
CC(C)NC(=O)c1cc(-c2cccc(C(F)(F)F)c2)c2cccn2n1 | -13% | nt | -7 | -24%
O=C(Cn1nc2c(cc1=O)CCCCC2)N1CC=C(c2c[nH]c3ccccc23)CC1 | -20% | 18µM* | -1 | 41%
